The antibiotic and cytotoxicity screens of Wong et al. (2023)
In all, about 39,000 compounds went through this assay and about 3,300 (8.5%) were called active. What follows is part of a selection rich in actives, with near analogues and random picks from the rest.

test system: HepG2; experiment: cytotoxicity call (relative viability < 0.9); conditions: 10 µM

| Compound | cytotoxicity call |
| --- | --- |
| C[C@@H]1CN([C@H](C)CO)C(=O)c2cc(NC(=O)c3ccncc3)ccc2O[C@@H]1CN(C)Cc1ccc(Oc2ccccc2)cc1 | inactive |
| CC(C)(C)[S@](=O)N1Cc2cc(C(=O)N[C@@H]3CCN(Cc4ccccc4)C3)nc(-c3cccc(-c4ccncc4)c3)c2[C@@H]1CCO | inactive |
| C[C@@H]1CN([C@H](C)CO)C(=O)c2cccc(NC(=O)c3nc4ccccc4s3)c2O[C@@H]1CN(C)Cc1ccc(C(=O)Nc2ccccc2N)cc1 | inactive |
| C[C@H](CO)N1C[C@H](C)[C@@H](CN(C)C(=O)Nc2ccc(C(F)(F)F)cc2)Oc2c(NC(=O)Nc3ccccc3)cccc2C1=O | inactive |
| C[C@H](CO)N1C[C@H](C)[C@H](CN(C)Cc2ccc(Cl)c(Cl)c2)Oc2ccc(NC(=O)Nc3ccc4c(c3)OCO4)cc2CC1=O | active |
| C[C@@H]1CN([C@H](C)CO)C(=O)CCCn2nncc2CO[C@H]1CN(C)C(=O)c1cc(-c2ccccc2)on1 | inactive |
| O=C(NCCCN1CCOCC1)[C@H]1[C@@H]2C=C[C@@]3(CN(Cc4cccs4)C(=O)[C@@H]13)O2 | inactive |
| CC(=C/C(=O)O)/C=C/c1ccccc1 | inactive |
| N=C(N)NCCCC[C@@H]1NC(=O)CCSSC[C@@H](C(N)=O)NC(=O)[C@@H]2CCCN2C(=O)[C@H](Cc2c[nH]c3ccccc23)NC(=O)[C@H](CC(=O)O)NC(=O)CNC1=O | inactive |
| COc1ccc(-c2cc(=O)c3c(OC)c(OC)c(OC)cc3o2)cc1OC | inactive |
| Cc1noc(C)c1S(=O)(=O)Nc1ccc2c(c1)C(=O)N([C@@H](C)CO)C[C@H](C)[C@H](CN(C)C(=O)NC1CCCCC1)O2 | inactive |
| C[C@@H]1CN([C@@H](C)CO)C(=O)c2cc(NC(=O)Nc3ccccc3)ccc2O[C@@H](C)CCCCO[C@H]1CN(C)Cc1ccccc1 | inactive |
| COc1ccc2c3c([nH]c2c1)[C@@H](CO)N(C[C@]13CCN(CC1)Cc1ccc(cc1)F)C(=O)Nc1ccc(cc1)F | active |
| C[C@@H]1CCCCO[C@H](CN(C)Cc2ccncc2)[C@@H](C)CN([C@H](C)CO)C(=O)c2cc(NC(=O)Nc3ccc4c(c3)OCO4)ccc2O1 | inactive |
| C[C@@H]1CN([C@@H](C)CO)C(=O)c2cccc(NS(C)(=O)=O)c2O[C@@H]1CN(C)Cc1ccc(C(F)(F)F)cc1 | inactive |
| COC(=O)c1cn(-c2cccc(N)c2)nn1 | inactive |
| NC(=O)N1C(=O)[C@H]2[C@H](C1=O)[C@H]1C=C(c3ccc(CO)cc3)[C@@H]2[C@@H](C2CC2)N1Cc1cc2c(cc1Br)OCO2 | inactive |
| C[C@H]1CCCCO[C@H](CN(C)C(=O)Nc2ccc(C(F)(F)F)cc2)[C@@H](C)CN([C@@H](C)CO)C(=O)c2cc(NS(=O)(=O)c3ccc(F)cc3)ccc2O1 | active |
| C[C@H](CO)N1C[C@H](C)[C@@H](CN(C)C(=O)c2ccncc2)Oc2cc(C#Cc3ccncc3)ccc2S1(=O)=O | active |
| O=C(C[C@@H]1CC[C@H](NC(=O)Cc2ccccn2)[C@@H](CO)O1)NCCCN1CCOCC1 | inactive |
| C[C@@H]1CN([C@@H](C)CO)C(=O)c2cc(C#Cc3ccccc3F)cnc2O[C@H]1CN(C)S(=O)(=O)c1ccccc1F | active |

| Compound | cytotoxicity call |
| --- | --- |
| COc1ccc(COC[C@@]23Oc4ccccc4[C@@H](NC(=S)N2C)[C@H]3CO[Si](C)(C)C(C)(C)C)cc1 | active |
| Cc1c(C)n2c3c(=O)[nH]c(=O)n(C)c3nc2n1C | inactive |
| COc1ccc2c3c(n(c2c1)C)[C@H](CO)N(C[C@]13CCN(CC1)S(=O)(=O)C)C(=O)CN(C)C | inactive |
| COc1ccc(NC(=O)Nc2cccc3c2O[C@H](CN(C)Cc2ccc(C(F)(F)F)cc2)[C@H](C)CN([C@@H](C)CO)C3=O)cc1 | inactive |
| C[C@H]1CCCCO[C@H](CN(C)Cc2ccc(C(F)(F)F)cc2)[C@@H](C)CN([C@@H](C)CO)C(=O)c2cc(NC(=O)NC3CCCCC3)ccc2O1 | active |
| NCc1ccc(Br)s1 | inactive |
| C[C@H](CO)N1C[C@H](C)[C@H](CN(C)S(=O)(=O)c2ccccc2F)Oc2ncc(C#Cc3ccncc3)cc2C1=O | active |
| C[C@@H]1CN([C@H](C)CO)C(=O)c2cc(NC(=O)Nc3ccc(C(F)(F)F)cc3)ccc2O[C@@H](C)CCCCO[C@@H]1CN(C)S(=O)(=O)c1ccc(Cl)cc1 | inactive |
| C[C@H]1CN([C@@H](C)CO)S(=O)(=O)c2ccc(C#Cc3ccc(F)cc3)cc2O[C@H]1CN(C)S(=O)(=O)c1ccc(F)cc1 | inactive |
| CCNC(=S)NCC1CC1 | inactive |
| CN1CCN([C@H](CNC(=O)C(=O)NCCN2CCOCC2)c2ccc(N(C)C)cc2)CC1 | inactive |
| COc1ccccc1C#Cc1ccc2c(c1)O[C@@H](CN(C)Cc1cccnc1)[C@@H](C)CN([C@H](C)CO)S2(=O)=O | inactive |
| NCc1c(Cl)cccc1Cl | inactive |
| CC(C)(C)[C@H]1CCc2c(sc3nc(-c4ccccc4)cn23)C1 | inactive |
| CC(C)N1CC[C@H](CN(C)Cc2ccc(Oc3ccccc3)cc2)Oc2c(NC(=O)c3ccncc3)cccc2C1=O | inactive |
| COc1ccc(S(=O)(=O)N[C@@H]2C=C[C@@H](CC(=O)N3CCN(c4ccccc4)CC3)O[C@H]2CO)cc1 | inactive |
| CN1C(=O)c2cc(NC(=O)c3cccs3)ccc2OC[C@@H]2O[C@H](CC(=O)NCC(F)(F)F)CC[C@@H]21 | inactive |
| C[C@H](CO)N1C[C@H](C)[C@H](CN(C)Cc2ccc(Oc3ccccc3)cc2)Oc2ncc(-c3cccnc3)cc2C1=O | inactive |
| C[C@@H]1CCCCO[C@@H](CN(C)C(=O)NC2CCCCC2)[C@H](C)CN([C@@H](C)CO)C(=O)c2cc(NC(=O)Nc3cccc4ccccc34)ccc2O1 | inactive |
| CN1CCN(C(=O)C[C@@H]2CC[C@H]3[C@@H](COC[C@@H](O)CN3S(=O)(=O)c3cccc(Cl)c3)O2)CC1 | inactive |
| CCN1CCN(Cc2ccc(C(=O)Nc3ccc(C)c(Oc4ccc5c(c4)CC(=O)N5)c3)cc2C(F)(F)F)CC1 | active |

| Compound | cytotoxicity call |
| --- | --- |
| O=C1C(=Cc2cccs2)CCCC1=Cc1cccs1 | inactive |
| Cl.O=C1CN2Cc3c(ccc(Cl)c3Cl)N=C2N1 | active |
| C[C@H](CO)N1C[C@H](C)[C@H](CN(C)C(=O)Nc2ccc3c(c2)OCO3)Oc2ccc(NC(=O)c3ccncc3)cc2CC1=O | inactive |
| C[C@H]1CN([C@@H](C)CO)C(=O)CCCn2cc(nn2)CO[C@H]1CN(C)C(=O)c1ccc(N2CCN(C)CC2)cc1 | inactive |
| Cn1c(=O)cnn(CCCCN2CCN(c3ncccn3)CC2)c1=O | inactive |
| NS(=O)(=O)c1ccc(CCn2ccn(CC(=O)NCCC3=CCCCC3)c(=O)c2=O)cc1 | inactive |
| Cc1noc(C)c1NC(=O)Nc1ccc2c(c1)CC(=O)N([C@H](C)CO)C[C@H](C)[C@@H](CN(C)C(=O)Nc1cccc3ccccc13)O2 | inactive |
| COc1ccc(S(=O)(=O)N(C)C[C@H]2OCCCC[C@H](C)Oc3ccc(NC(=O)Nc4ccc(C(F)(F)F)cc4)cc3C(=O)N([C@@H](C)CO)C[C@@H]2C)cc1 | inactive |
| c1ccc(Nc2nc3c(ccc4ccccc43)s2)cc1 | active |
| C[C@@H]1CN([C@H](C)CO)C(=O)c2cc(NS(=O)(=O)c3ccc(Cl)cc3)ccc2O[C@H]1CN(C)Cc1ccc(Oc2ccccc2)cc1 | active |
| C[C@@H]1CN([C@H](C)CO)C(=O)c2cc(NC(=O)NC3CCCCC3)ccc2O[C@@H](C)CCCCO[C@@H]1CN(C)S(=O)(=O)c1ccc(Cl)cc1 | inactive |
| COc1ccc(NC(=O)Nc2ccc3c(c2)C(=O)N([C@@H](C)CO)C[C@H](C)[C@@H](CN(C)C(=O)Nc2ccccc2)OCCCC[C@H](C)O3)cc1 | inactive |
| O=C(CN1CCOCC1)NCC[C@H]1CC[C@H](NS(=O)(=O)c2ccc(Cl)cc2)[C@H](CO)O1 | inactive |
| C[C@H](CO)N1C[C@H](C)[C@@H](CN(C)C(=O)Nc2ccc(F)cc2)Oc2c(NC(=O)c3nc4ccccc4s3)cccc2C1=O | inactive |
| C[C@H](O)[C@H](O)[C@@H](O)[C@@H](O)/C=N/NC(=O)c1cccc(C(=O)NO)c1 | inactive |
| CC(C)C(=O)N1CC[C@H]2CN(CC(=O)N(C)C)S(=O)(=O)[C@@H]2CC1 | inactive |
| C/C=C/c1cnc2c(c1)C(=O)N([C@@H](C)CO)C[C@H](C)[C@@H](CN(C)S(=O)(=O)c1ccc(OC)cc1)O2 | inactive |
| CCN(CCCc1ccccc1)CCCc1ccccc1.O=C(O)CC(O)(CC(=O)O)C(=O)O | inactive |
| CN(C)CCCN1C(=O)[C@@]2(Cc3ccccc31)c1ccccc1C(=O)N(Cc1ccccc1)[C@H]2c1ccc(CO)cc1 | inactive |
